# In PubChem BioAssay (EPA / NIEHS):
# Inconclusive results are not listed. Calls of active or inactive are those of the source. How the source made its calls: active means hit-call score of the fitted dose curve at least 0.9, where 1 is the maximum; inconclusive means response in the unintended direction; inactive means score below 0.9.
# Target: Retinoic acid receptor RXR-alpha (Homo sapiens) (UniProt P19793)
# Experiment: ATG_RXRa_TRANS: Attagene TRANS-FACTORIAL HepG2 Assay for human Retinoid X Receptor alpha (RXRa) (AID 2283012)
# Method: ATG_TRANS is a cell-based, multiplexed-readout assay that uses HepG2, a human liver cell line, with measurements taken at 24 hours after chemical dosing in a 24-well plate.ATG_RXRa_TRANS is one of 30 assay component(s) measured or calculated from the ATG_TRANS assay. It is designed to make measurements of mRNA induction, a form of inducible reporter, as detected with fluorescence intensity signals by Reverse transcription polymerase chain reaction (RT-PCR) and Capillary electrophoresis technology.Data from the assay component ATG_RXRa_TRANS was analyzed into 1 assay endpoint. This assay endpoint, ATG_RXRa_TRANS, was analyzed in the positive analysis fitting direction relative to DMSO as the negative control and baseline of activity. Using a type of inducible reporter, measures of mRNA for gain-of-signal activity can be used to understand the reporter gene at the transcription factor-level as they relate to the gene RXRA. Furthermore, this assay endpoint can be referred to as a primary readout, because this assay has produced multiple assay endpoints where this one serves a reporter gene function. To generalize the intended target to other relatable targets, this assay endpoint is annotated to the nuclear receptor intended target family, where the subfamily is non-steroidal.
# Human liver HepG2 cells are transiently transfected with multiple reporter transcription units (MRTUs) in 6-well plates using FuGene 6 reagent (Roche; 3 ml FuGene/1 mg DNA). The MRTU constructs are regulated by a cis-regulating element (promoter). […] A major difference between the CIS and TRANS system is that in CIS activities of endogenous TFs are measured, whereas the TRANS assay evaluates changes in activities of exogenous, chimeric NR-Gal4 proteins. […] At the end of 24 hour incubation, total RNA was isolated using TriZol reagent (Invitrogen). The isolated RNA is then reverse-transcribed using oligo(dT) primer and Mo-MLV reverse transcriptase (Invitrogen) with DNAse I (Ambion) treatment for 30 min. The one-tenth of the produced cDNA was amplified by PCR using Taq DNA polymerase (Invitrogen) and two reporter sequence-specific primers. The PCR products were fluorescently labeled by primer extension with 6-arboxyfluorescein (6-FAM) 5'-labeled reporter sequence-specific primer (2 min at 95 C, 20 s at 68 C and 10 min at 72 C) and these products were digested with 5U of HpaI (New England Biolabs) for 2h at 37 C. The fragments were purified using Qiaquick PCR columns (Qiagen), analyzed on an ABI 3130xL genetic analyzer (Applied Biosystems) with peak positions identified by using a set of X-rhodamine (ROX)-labeled MapMarker1000 molecular weight standards (BioVentures). The raw capillary electrophoresis data was processed using Attagraph software (Attagene).
# Chain of Retinoic acid receptor RXR-alpha (Homo sapiens) (P19793 whole entry, looked up): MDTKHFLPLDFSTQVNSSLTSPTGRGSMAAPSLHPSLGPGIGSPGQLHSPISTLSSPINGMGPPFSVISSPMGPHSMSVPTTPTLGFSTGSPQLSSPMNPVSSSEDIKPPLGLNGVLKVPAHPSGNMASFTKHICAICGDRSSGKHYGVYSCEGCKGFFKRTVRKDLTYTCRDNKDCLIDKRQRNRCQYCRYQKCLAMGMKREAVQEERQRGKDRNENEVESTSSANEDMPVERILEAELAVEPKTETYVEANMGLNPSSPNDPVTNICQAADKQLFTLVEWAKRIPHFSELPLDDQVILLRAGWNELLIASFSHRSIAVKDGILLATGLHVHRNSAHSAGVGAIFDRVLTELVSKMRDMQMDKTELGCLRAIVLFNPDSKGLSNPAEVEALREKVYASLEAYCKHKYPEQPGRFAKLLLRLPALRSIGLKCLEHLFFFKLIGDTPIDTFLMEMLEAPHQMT
Structure (SMILES),outcome,AC50
C=CCOCC(O)CCl (stereo not given),inactive,–
CC=CCO,inactive,–
C=CCOc1c(Br)cc(Br)cc1Br,–,56.2 µM (active)
CN(C)c1ccc(N=Nc2ccccc2C(=O)O)cc1,inactive,–
CC1(C)O[C@@H]2C[C@H]3[C@@H]4C[C@H](F)C5=CC(=O)C=C[C@]5(C)[C@@]4(F)[C@@H](O)C[C@]3(C)[C@]2(C(=O)CO)O1,inactive,–
CN(C)c1ccc(C(=N)c2ccc(N(C)C)cc2)cc1,inactive,–
OC1CCCCCCCCCCC1,inactive,–
O=C(O)c1ccccc1Nc1cccc(C(F)(F)F)c1,inactive,–
CC1OC1C1CCC2(C)OC2C1 (stereo not given),inactive,–
O=C(O)c1cc(Cl)cc([N+](=O)[O-])c1Cl,inactive,–
CC1=Nc2ccc3ccccc3c2C1(C)C,inactive,–
Cc1cc(C)c(C)c(O)c1,inactive,–
CC(C)=CCC[C@H](C)CCO,inactive,–
COC(F)(F)C(F)(C(F)(F)F)C(F)(F)F,inactive,–
CC(C)CCCCCOC(=O)CCS,inactive,–
OCCNCc1ccccc1,inactive,–
COC(=O)c1c(C)cc(O)c(C)c1O,inactive,–
CCCCCC(C)O (stereo not given),inactive,–
CCC(Cc1ccccc1)(C(=O)c1ccc(N2CCOCC2)cc1)N(C)C (stereo not given),inactive,–
C[Si](C)(C)O[Si](O)(O)O,inactive,–

Structure (SMILES),outcome,AC50
O=C1CCCC1,inactive,–
CC(=O)c1ccc[nH]1,inactive,–
CC(=O)Nc1nnc(S(N)(=O)=O)s1,inactive,–
C(=CC=Nc1ccccc1)C=CNc1ccccc1,inactive,–
CNC(=S)N(C)C,inactive,–
C1=CCCC1,inactive,–
N[C@H]1C(O)O[C@H](CO)[C@H](O)[C@@H]1O (stereo not given in full),inactive,–
CCC(CO)CO,inactive,–
c1ccc2c(c1)ccc1ncccc12,inactive,–
COC(=O)/C=C/C(C)=C\C=C\C(C)=C\C=C\C=C(C)\C=C\C=C(C)\C=C\C(=O)O,inactive,–
O=c1[nH]nc(-c2ccc([N+](=O)[O-])o2)o1,inactive,–
O=c1n(CCO)c(=O)n(CCO)c(=O)n1CCO,inactive,–
O=C(O)CCCCCCCCCC(=O)O,inactive,–
C=CC(=O)OCC(Br)CBr (stereo not given),inactive,–
C#CC1(O)CC[C@H]2[C@@H]3CCC4=CCCC[C@@H]4[C@H]3CC[C@@]21C (stereo not given in full),inactive,–
Cc1ccc(C(C)(C)C)cc1,inactive,–
CCOC(=O)NNc1nncc2ccccc12,inactive,–
Nc1ccc(Cl)cc1Cl,inactive,–
Cc1ccccc1C,inactive,–
CC(C)(C)c1n[nH]c(=O)n(N)c1=O,inactive,–
